PubChem BioAssay AID686971 (National Center for Advancing Translational Sciences (NCATS), 2013)
About 7,500 (2.1%) of roughly 360,000 compounds were called active. Inconclusive results (about 8%) are left out. The sample as a whole holds a higher share of actives than the screen did. A number with no mark means an inactive call. The call rests on the fitted dose curve; in most records, active means well fitted cell-killing curve with a large enough effect; inconclusive means small, poorly fitted or top-dose-only effect, or effect the other way, or another doubt; inactive means no such curve, though single readings can be large or run the other way.
Potency means the concentration at half of the fitted maximal effect.

Assay: qHTS for induction of synthetic lethality in tumor cells producing 2HG: qHTS for the HT-1080-IDH1KD cell line;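 on activity, negative = toxicity: 0% = DMSO wells and -100% = cell-free medium wells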
Details: HT-1080 IDH1 knockdown viability, ATP luminescence, 48 h; series mostly up to 46.1 µM; activity, negative = toxicity: at the top concentration
Method in brief: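 CellTiter-Glo luminescence after 48 h compound exposure at 37 degrees C of IDH1-knockdown HT-1080 cells in 5% FBS RPMI. %Activity scaled between DMSO wells and cell-free media wells, with curves fitted and assigned curve classes.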
With `COc1ccc(C(C)(O)c2nc(-c3ccc(C)c(C)c3)cs2)cc1` (stereo not given) the “activity, negative = toxicity” value was -17.1%.
In the case of `O=C(NCc1ccc2c(c1)OCO2)c1cc(F)c(F)cc1Cl`, the “activity, negative = toxicity” value is reported as 11.4%.
For `CC1CCCCC1NC(=O)/C(C#N)=C/C=C/c1ccccc1[N+](=O)[O-]` (stereo not given), the Potency was 4.61 µM (active).
For `OC[C@@H]1CN(Cc2ccc(Cl)cc2)C[C@H](n2cnc3c(NCc4ccncc4)ncnc32)O1`, the “activity, negative = toxicity” value was 15.5%.
In the case of `C[C@@H]1CN([C@H](C)CO)C(=O)c2cc(Br)cnc2O[C@@H]1CN(C)Cc1cncnc1`, the “activity, negative = toxicity” value is reported as -1.69%.
In the case of `CCCCCNC(=O)C(c1ccc(OC)cc1)n1c(=O)c(-c2ccccc2)nc2ccccc21` (stereo not given), the “activity, negative = toxicity” value is reported as -17.2%.
In the case of `Cc1ccc2nc(Nc3ccccc3O)nc(-c3ccccc3)c2c1`, the activity, negative = toxicity is reported as -0.715% [at 9.24 µM].
In the case of `O=C(COC(=O)c1ccccc1O)NCc1ccco1`, the “activity, negative = toxicity” value is reported as 11.6%.
With `CCc1noc(C)c1C(=O)NNC(=O)c1ccc(F)cc1` the “activity, negative = toxicity” value was -1.3%.
For `Cc1ccc(CCC(=O)Nc2ncc(Cc3cc(Cl)ccc3Cl)s2)o1`, the Potency was 1.16 µM (active).
In the case of `C[C@@H]1CN([C@H](C)CO)S(=O)(=O)c2ccc(C#CC3CCCCC3)cc2O[C@H]1CN(C)C(=O)Cc1ccncc1`, the “activity, negative = toxicity” value is reported as -20.4%.
For `Cc1cc2oc(=O)cc(CN(C)Cc3ccccc3)c2cc1Cl`, the “activity, negative = toxicity” value was 2.28%.
With `Cn1nccc1C(=O)NC1CCCc2c1cnn2-c1ccc(F)cc1F` (stereo not given) the Potency was 0.92 µM (active).
In the case of `CCNC(=O)C1(C)CCCN(C(=O)c2c(C)noc2C)C1` (stereo not given), the “activity, negative = toxicity” value is reported as 2.57%.
With `COc1cc(/C=N/NC(=O)c2cc(-c3ccccc3C)nc3ccccc23)cc(OC)c1O` the “activity, negative = toxicity” value was -16.2%.
With `Cc1onc(NC(=O)c2ccc([N+](=O)[O-])o2)c1Br` the “activity, negative = toxicity” value was -35.8%.
With `Cc1cccc(C(=O)OCC(=O)Nc2sccc2C(N)=O)c1C` the “activity, negative = toxicity” value was 8.43%.
In the case of `Cc1ccc(CS(=O)(=O)c2ncc(Cl)c(C(=O)Nc3nnc(C)s3)n2)cc1`, the Potency is reported as 20.6 µM (active).
For `CN(/N=C/c1ccccc1)C(=S)c1ccccc1`, the “activity, negative = toxicity” value was -5.97%.
For `CC1(C)N=C(N)NC(Nc2ccc(Cl)cc2)=N1`, the “activity, negative = toxicity” value was 1.16%.
In the case of `Nc1nc2c(Br)ccc(Br)c2cc1C(=O)NCCc1ccccc1`, the “activity, negative = toxicity” value is reported as -12.4%.
With `CN(C)CCCn1c(=O)n(Cc2ccccc2)c(=O)c2c3c(sc21)CCCCC3` the Potency was 25.9 µM (active).
With `COC(=O)[C@]12CCCCC=C1N(Cc1ccc3c(c1)OCO3)C(=O)[C@H](CC(=O)NCc1cccs1)C2` the “activity, negative = toxicity” value was -12.8%.
For `CCOC(=O)C1(C)CCCN(C(=O)c2cccc(Cl)c2)C1` (stereo not given), the “activity, negative = toxicity” value was 4.06%.
With `COc1ccc(NC(=O)C2(C)Cc3c(-c4ccc(C(N)=O)cc4)ccnc3O2)cc1` (stereo not given) the “activity, negative = toxicity” value was -4.38%.
For `COC(=O)c1ccccc1NS(=O)(=O)c1ccc2[nH]c(=O)[nH]c2c1`, the “activity, negative = toxicity” value was 6.48%.
For `O=S(=O)(NCCCc1ccccc1)c1ccc(Br)cc1`, the “activity, negative = toxicity” value was 2.69%.
For `COc1ccc(NC(=O)C(Br)C(C)C)cc1` (stereo not given), the “activity, negative = toxicity” value was -0.582%.
In the case of `COc1ccc(C2=NN(c3nc4ccccc4s3)C(=O)C2)cc1`, the “activity, negative = toxicity” value is reported as -24.9%.
In the case of `O=C(O)C(=Cc1ccc([N+](=O)[O-])cc1)CCc1ccccc1`, the “activity, negative = toxicity” value is reported as -4.63%.
For `CC(NC(=O)c1ccccc1F)c1cccc2ccccc12` (stereo not given), the “activity, negative = toxicity” value was -0.529%.
In the case of `COC(=O)c1ccc2nc(C3CCCCC3)c(Cc3cccc(F)c3)n2c1`, the “activity, negative = toxicity” value is reported as -10.3%.
In the case of `CC1Cc2[nH][nH]c(=O)c2C(C2CC2)O1` (stereo not given), the “activity, negative = toxicity” value is reported as 7.36%.
In the case of `O=C1c2ccccc2NC(c2ccc(-c3cccc(Cl)c3)o2)N1O` (stereo not given), the Potency is reported as 20 µM (active).
With `CCOC(=O)Cc1ncccc1C(=O)Nc1ccc(OC(F)(F)F)cc1` the Potency was 20.6 µM (active).
In the case of `Cc1ccc(Nc2nc(-c3ccc(O)cc3O)cs2)nc1`, the Potency is reported as 1.84 µM (active).
For `COc1ccc(C(C#N)=C2C=CC(=NO)c3ccccc32)cc1`, the Potency was 0.517 µM (active).
In the case of `O=Nc1c(O)cc(O)c2ccccc12`, the “activity, negative = toxicity” value is reported as 4.65%.
In the case of `CCCOc1cccc(C(=O)NCCCNC(=O)c2cccnc2)c1`, the “activity, negative = toxicity” value is reported as 0.556%.
With `CCn1c(/C=C/c2ccc([N+](=O)[O-])o2)nc2ccccc2c1=O` the Potency was 2.59 µM (active).
For `CC(OC(=O)c1cccc(S(=O)(=O)N2CCOCC2)c1)C(=O)NCC1CCCCC1` (stereo not given), the “activity, negative = toxicity” value was 7.1%.
With `CC1(C)CCc2cc(S(=O)(=O)N3CCN(c4nc(-c5cccs5)nc5ccccc45)CC3)ccc2O1` the “activity, negative = toxicity” value was 5.15%.
In the case of `CC(OC(=O)c1cccnc1Cl)C(=O)NC1CCCCC1` (stereo not given), the “activity, negative = toxicity” value is reported as -0.365%.
With `CCCCN1C[C@H](c2ccc(Br)cc2)[C@@H](CC(=O)Nc2ccc(Br)cc2)C1=O` the “activity, negative = toxicity” value was -2.8%.
In the case of `COc1cc(/C=N/NC(=O)Nc2ccccc2)ccc1OCCOc1ccccc1C`, the Potency is reported as 7.08 µM (active).
With `COc1ccc(C(C)(NC(C)=O)c2nc(-c3ccc(S(C)(=O)=O)cc3)cs2)cc1` (stereo not given) the “activity, negative = toxicity” value was 8.14%.
In the case of `CCOC(=O)c1c(NC(=S)SC)sc(C(=O)N2CCc3ccccc3C2)c1C`, the “activity, negative = toxicity” value is reported as -7.65%.
In the case of `Cc1ccc(-c2nc3ccc(Cl)cn3c2Cc2ccccc2)cc1`, the “activity, negative = toxicity” value is reported as 14.3%.
For `O=S(=O)(NCc1cccnc1)c1ccc(Br)s1`, the “activity, negative = toxicity” value was 1.62%.
With `CCOC(=O)/C(=N\Nc1cc(Cl)ccc1Cl)N1CCN(C)CC1` the Potency was 20.6 µM (active).
